From PubChem
Autofluor counter: flagged as autofluorescent in microsphere protease counterscreen; compound autofluorescence counterscreen, microsphere flow cytometry; hits give high values; fluorescence intensity (no concentration beside the values); 3.1% of 360,000 active; in the data active = fluorescence intensity above about 16000; inconclusive = no clear call, values can overlap the other calls
Anthrax LF inh2: anthrax lethal factor protease inhibition; inhibition, % at 10 µM; 0.12% of 360,000 active; P15917; multiplex microsphere protease cleavage assay, LF; AID 588501; note: plate controls were buffer without enzyme for full effect and enzyme alone for no effect
BoNT-A LC inh2: BoNT A light chain protease inhibition; multiplex microsphere protease substrate cleavage, flow cytometry; inhibition, % at 10 µM; 0.17% of 360,000 active; AID 588499; note: plate controls were buffer without enzyme for full effect and enzyme alone for no effect
BoNT-F LC inh: BoNT F light chain protease inhibition. Multiplex microsphere protease cleavage assay, flow cytometry. inhibition, % at 10 µM. 0.22% of 360,000 active. AID 588497; in the data active = inhibition above about 35%, passing the limit was not always enough; inconclusive = no clear call, values can overlap the other calls; note: plate controls were buffer without enzyme for full effect and enzyme alone for no effect
* hit, by the source's call; ? = inconclusive. An excerpt weighted towards active compounds, which were near 3.5% of everything screened. Cut-off read from the data, not from the text of the source, unless noted: active = inhibition above about 30%; inconclusive = no clear call, values can overlap the other calls; inactive = below that.

SMILES | Autofluor counter | Anthrax LF inh2 | BoNT-A LC inh2 | BoNT-F LC inh
N#Cc1cccc(NCC(=O)Nc2ccc3c(c2)OCCO3)c1 | 4385 | 4 | 0 | -2
O=C(CSc1ncn(-c2ccccc2)n1)N1CCN(c2ccccc2)CC1 | 4608 | 2 | 1 | 10
Cc1onc(-c2ccccc2Cl)c1C(=O)Nc1cccnc1 | 20230* | 1 | 1 | 0
CCn1cc(S(=O)(=O)NCCc2ccc(F)cc2)cn1 | 7071 | 0 | -4 | -2
Cn1c(=O)cc(OCC(=O)NCCCN2CCN(c3ccccc3F)CC2)c2ccccc21 | 20602* | 0 | 4 | 8
CC1CCCC(NC(=O)CSc2nnc(-c3cccnc3)n2N)C1C (stereo not drawn) | 18627* | 3 | 1 | 10
CON/C=C(\C=Nc1ccc(Cl)cc1)c1ncc(C(F)(F)F)cc1Cl | 23332* | -4 | 0 | -1
CC1CCCCC1NC(=O)CCCn1c(=S)[nH]c2ccccc2c1=O (stereo not drawn) | 3115 | 1 | 0 | 0
O=c1cc(-c2ccccc2)c2c([nH]1)CCCC2 | 19679* | -8 | 5 | 7
CSCc1ccc(C(=O)Nc2cccc(C)c2C)cc1 | 2665 | -1 | 0 | -1
O=C(Nc1ccc(F)c(F)c1)C1=COCCO1 | 4154 | 1 | 1 | 1
COc1ccc(OCC(=O)NNC(=O)CCc2ccccc2)cc1 | 2012 | 2 | 0 | -4
O=C(CCCC(=O)OCC(=O)c1ccc(F)cc1)Nc1cc(C(F)(F)F)ccc1Cl | 20642* | -2 | ? | -6
CN(c1ccccc1C(=O)O)S(C)(=O)=O | 18576* | -3 | 4 | 4
CCC(C)NC(=O)CSc1nc2ccccc2c(=O)n1CCCC(=O)NCC1CCCO1 (stereo not drawn) | 22505* | -2 | ? | -2
O=C(c1cnc2ccc(Cl)cc2c1Cl)N1CCOCC1 | 4329 | -2 | -1 | -3
CCOC(=O)/C(C#N)=C1/C=C(C)NC(c2ccccc2O)=N1 | 10689 | -4 | 1 | 3
Cc1ccc(C(=O)CCC2CCCCC2=O)cc1 (stereo not drawn) | 19947* | 0 | ? | 0
COc1ccc(C(C)C)cc1S(=O)(=O)Nc1ccc(Cl)cn1 | 22386* | -2 | ? | -3
O=C(CC(C(=O)O)N1CCOCC1)Nc1ccc(Cl)cc1 (stereo not drawn) | 19713* | 0 | 1 | 2
COCCCNC(=O)/C=C/c1cccc(Cl)c1 | 20665* | -3 | 0 | -2
O=C(CSc1nnc(-c2cccnc2)n1Cc1ccco1)Nc1nc(-c2ccc(F)cc2)cs1 | 20486* | -2 | 0 | 0
O/N=C1\CCCc2oc3c(c21)CCCC3 | 19892* | -1 | 1 | 2
Cc1c(C(=O)NCc2cccs2)oc2ccccc12 | 23183* | -3 | 0 | -1
O=C1CC(=C2c3ccccc3-c3ccccc32)C(=O)N1CCN1CCN(c2ccccc2)CC1 | 19425* | -3 | 2 | 0
SMILES | Autofluor counter | Anthrax LF inh2 | BoNT-A LC inh2 | BoNT-F LC inh
CC1(C)Cc2ccccc2-c2nnc(SCc3ccccc3)n21 | 8566 | 7 | 1 | 0
Cc1ccc(C2CC(=O)Nc3cc4c(cc32)OCO4)o1 (stereo not drawn) | 23026* | -3 | 1 | 2
O=C(c1ccccc1)N1CCN(C(=O)c2ccccc2)CC1 | 3075 | -4 | 0 | -4
CCc1ccc(NCc2nc(-c3ccccc3)no2)cc1 | 10365 | -1 | 0 | 3
c1ccc(COc2ccc(CNCc3cccs3)cc2)cc1 | 20591* | -4 | -2 | -15
Cn1c(SCC(=O)N/N=C/C=C\c2ccco2)nc2ccccc21 | 22987* | 0 | 1 | 2
COCCCn1c(C(=O)N2CC(C)OC(C)C2)cc2c(=O)n3ccccc3nc21 (stereo not drawn) | 4644 | -6 | 4 | 6
CCCCC(=O)N(C)c1c(C)nc2ccc(C(=O)N3CCN(C(=O)c4ccco4)CC3)cn12 | 3550 | 5 | 0 | 2
COc1ccc(S(=O)(=O)N2CCN(C(=O)COc3ccccc3)CC2)cc1 | 3395 | 2 | -1 | -1
Cc1nc(-n2cc(F)c(=O)[nH]c2=O)c2nc(C)oc2n1 | 17089* | -4 | -2 | -4
CC(=O)c1c(N2CCN(Cc3ccccc3)CC2)nc(=S)n(Cc2ccccc2)c1C | 4562 | 8 | 42* | -11
CN(Cc1ccccc1F)C(=O)c1cccc(NC(=O)CC2SC(N3CCCCC3)=NC2=O)c1 (stereo not drawn) | 5842 | ? | ? | ?
Cc1ccc2cc(C(c3nnnn3C3CCCC3)N3CCN(c4ccccc4)CC3)c(=O)[nH]c2c1 (stereo not drawn) | 9107 | -1 | 1 | 6
O=C1N=C(N2CCOCC2)S/C1=C1\C(=O)N(Cc2ccccc2)c2ccccc21 | 16736* | -3 | -1 | -2
CC1(c2nnc(-c3ccc(Cl)cc3)o2)CC(c2cccnc2)=NO1 (stereo not drawn) | 3135 | 1 | 0 | -6
Cc1ccc(C(=O)NCc2ccccn2)c(Cl)c1 | 3688 | -3 | 0 | -1
COc1ccc(CNC(=O)c2cc(-c3ccc(OC)c(OC)c3)on2)cc1 | 11435 | 0 | 1 | 0
CCOC(=O)CNC(=O)Cn1cnc2c(nnn2-c2cccc(OC)c2)c1=O | 3755 | -12 | -1 | -1
O=C(c1ccco1)c1nnn(Cc2ccccc2)c1-c1ccccc1 | 9079 | -2 | 1 | -7
COc1ccc(NC(=O)COC(=O)c2ccc(OCc3c(C)noc3C)cc2)cc1OC | 21341* | 2 | -1 | -1
N#CCCSc1ncnc2c1oc1ccccc12 | 18891* | -2 | 2 | -1
O=C(c1ccc(F)cc1)N1CCC(N2CCOCC2)CC1 | 4684 | -2 | -1 | -12
O/N=C(/CCc1ccccc1)C1(O)CCCCC1 | 7896 | 2 | 1 | 5
CC(C)NC(=O)Cn1c(SCC(=O)N2CCc3ccccc3C2)nc2ccccc21 | 20580* | -1 | -3 | -7
C=CCn1c(Sc2nc(C)cs2)nc2c1c(=O)[nH]c(=O)n2C | 23702* | -2 | -2 | -2
SMILES | Autofluor counter | Anthrax LF inh2 | BoNT-A LC inh2 | BoNT-F LC inh
COC(=O)c1sccc1NC(=O)c1ccc(Br)s1 | 22720* | 2 | 0 | 0
CCCn1ncc(CN2CCC(n3nccc3NC(=O)c3ccccc3Cl)CC2)c1C | ? | -2 | 2 | 4
CCCC(=O)c1c(NC)cc(C)oc1=O | 21049* | 0 | ? | -6
Cc1ccc(C)c(N2CCN(C(=O)CCC(=O)Nc3nnc(C(F)(F)F)s3)CC2)c1 | 5615 | -3 | -2 | -4
COc1cccc2c1OC[C@@H](CO)[C@H]2N(C)C(=O)Nc1ccc(Cl)cc1 | 21011* | -1 | 6 | 10
N#Cc1cc(-c2ccc(Cl)cc2)cnc1Sc1ccccc1 | 12401 | -3 | -2 | -19
O=C(Nc1cc(NC(=O)c2ccccc2F)ccc1Cl)c1ccccc1 | 4028 | -1 | -2 | -21
